Assay [1] deals with T1, Thyroid hormone receptor alpha (Rattus norvegicus) + Thyroid hormone receptor beta (Rattus norvegicus) (UniProt P18113+P63059). Put plainly: TOX21_TR_LUC_GH3_Agonist_Followup: Tox21 GH3 Thyroid Hormone Receptor Agonism Luciferase Follow-Up Assay (AID 2283939). An outline of the steps:
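Agonist-mode confirmatory run: 15 concentrations (5 nM to 92 uM final) on GH3 rat pituitary cells, 24 h at 37C/5% CO2, T3 as positive control. Luminescence read with ONE-Glo after 30 min.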

The target of assay [2] is THRA (gene 7067) (UniProt P10827). Nature of the assay: TOX21_TRA_COA_Agonist_Followup_ratio: Tox21 Thyroid Hormone Receptor alpha Agonism through Coactivator Recruitment Follow-Up Assay, Ratio (AID 2283948; active = hit-call score of the fitted dose curve at least 0.9, where 1 is the maximum; inactive = score below 0.9). A digest of the protocol: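 Cell-free TR-FRET: GST-tagged TRα LBD (2.5 nM) with 0.10% BSA and compound, then fluorescein-SRC-2 peptide (200 nM) and Tb-anti-GST antibody (2 nM). Readout 520:495 nm ratio (ex 340 nm), normalized to DMSO (0%) and T3 (100%).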
THRA (gene 7067), sequence (P10827 whole entry, looked up, the tested form may be a part): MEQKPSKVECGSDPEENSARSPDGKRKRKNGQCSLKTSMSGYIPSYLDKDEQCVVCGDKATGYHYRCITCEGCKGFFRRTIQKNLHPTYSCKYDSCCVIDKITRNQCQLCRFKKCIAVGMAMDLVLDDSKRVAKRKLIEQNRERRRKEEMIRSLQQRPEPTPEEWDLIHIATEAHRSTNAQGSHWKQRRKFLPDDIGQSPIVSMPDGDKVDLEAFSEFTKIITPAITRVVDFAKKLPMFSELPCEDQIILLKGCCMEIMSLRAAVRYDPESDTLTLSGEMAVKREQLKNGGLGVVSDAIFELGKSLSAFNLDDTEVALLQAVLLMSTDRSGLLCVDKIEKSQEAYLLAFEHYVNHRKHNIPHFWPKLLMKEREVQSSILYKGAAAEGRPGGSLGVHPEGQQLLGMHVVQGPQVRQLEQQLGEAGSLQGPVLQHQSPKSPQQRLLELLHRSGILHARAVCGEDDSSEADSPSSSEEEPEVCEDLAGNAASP

Assay [3] addresses THRB (gene 7068) (UniProt P10828). Put plainly: TOX21_TRB_BLA_Agonist_Followup_ratio: Tox21 Thyroid Hormone Receptor beta Agonism Beta-lactamase (BLA) Follow-Up Assay, Ratio (AID 2283954). A digest of the protocol: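 Agonist mode: compounds (11-point, triplicate) incubated 18 h with HEK293T cells carrying GAL4-DBD/human TRβ-LBD and UAS-β-lactamase. Blue/green (460/530 nm) FRET ratio read after 2 h CCF4-AM loading; CellTiter-Glo viability run in the same plates.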

The nature of assay [4]: TOX21_TRB_BLA_Agonist_Followup_viability: Viability Assessment in the Tox21 Thyroid Hormone Receptor beta Agonism Beta-lactamase (BLA) Follow-Up Assay (AID 2283956). A digest of the protocol:
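Viability was read as CellTiter-Glo luminescence in the same wells as the TRb-bla agonist read-out. HEK293T GAL4-TRb LBD cells were treated for 18 h (37C, 5% CO2) at 11 concentrations in triplicate. Fits were bidirectional versus DMSO baseline.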

Assay [5] is described as follows: CEETOX_H295R_OHPREG_noMTC: CeeTox H295R High-throughput Steroidogenesis Assay for OH-Pregnenolone (OHPREG), maximum tolerated concentration (MTC) filtered results only (AID 2283912; active = hit-call score of the fitted dose curve at least 0.9, where 1 is the maximum; inactive = score below 0.9). As to conditions: actives raise or lower the signal. A digest of the protocol:
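Readout is HPLC-MS/MS quantification of 17alpha-hydroxypregnenolone released by forskolin-stimulated H295R cells over 48 h of chemical exposure, DMSO as baseline.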

Assay [6] in a line: CEETOX_H295R_OHPROG_noMTC: CeeTox H295R High-throughput Steroidogenesis Assay for OH-Progesterone (OHPROG), maximum tolerated concentration (MTC) filtered results only (AID 2283914; active = hit-call score of the fitted dose curve at least 0.9, where 1 is the maximum; inactive = score below 0.9). As to conditions: actives raise or lower the signal. A digest of the protocol: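 Analysis uses all tested concentrations, without maximum-tolerated-concentration screening by MTT. H295R cells, forskolin-primed (10 uM, 48 h), receive chemical for 48 h; hormone in medium measured by HPLC-MS/MS, with bidirectional curve fitting against DMSO.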

The nature of assay [7]: CEETOX_H295R_ANDR_noMTC: CeeTox H295R High-throughput Steroidogenesis Assay for Androstenedione (ANDR), maximum tolerated concentration (MTC) filtered results only (AID 2283915; active = hit-call score of the fitted dose curve at least 0.9, where 1 is the maximum; inactive = score below 0.9). As to conditions: actives raise or lower the signal. An outline of the steps:
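Androstenedione secreted into medium was measured by LC-MS/MS after MTBE extraction. Human adrenal H295R cells received 10 uM forskolin for 48 h before 48 h chemical exposure (0.1% DMSO). Gain or loss fitted against DMSO, including concentrations above the MTT-derived MTC.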

A short description of assay [8]: CEETOX_H295R_PROG_noMTC: CeeTox H295R High-throughput Steroidogenesis Assay for Progesterone (PROG), maximum tolerated concentration (MTC) filtered results only (AID 2283920; active = hit-call score of the fitted dose curve at least 0.9, where 1 is the maximum; inactive = score below 0.9). The conditions noted are these: actives raise or lower the signal. An outline of the steps:
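Progesterone synthesis in the human adrenal line H295R is measured by HPLC-MS/MS after 48 h chemical exposure following 48 h forskolin (10 uM) stimulation. Activity in either direction is fitted relative to DMSO.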

Assay [9] in a line: CEETOX_H295R_TESTO_noMTC: CeeTox H295R High-throughput Steroidogenesis Assay for Testosterone (TESTO), maximum tolerated concentration (MTC) filtered results only (AID 2283924; active = hit-call score of the fitted dose curve at least 0.9, where 1 is the maximum; inactive = score below 0.9). The conditions noted are these: actives raise or lower the signal. A digest of the protocol:
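Medium testosterone, measured by HPLC-MS/MS after liquid-liquid extraction, was fitted in both directions relative to DMSO without MTC filtering. Adrenal H295R cells received 48 h chemical exposure (0.1% DMSO final) after 48 h forskolin (10 uM) prestimulation; viability by MTT.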

The target of assay [10] is T1, Thyroid hormone receptor alpha (Rattus norvegicus) + Thyroid hormone receptor beta (Rattus norvegicus). Nature of the assay: TOX21_TR_LUC_GH3_Antagonist_Followup: Tox21 GH3 Thyroid Hormone Receptor Antagonism Luciferase Follow-Up Assay (AID 2283942). An outline of the steps:
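In a GH3 luciferase reporter line, test chemicals spanning 92 uM to 5nM final are co-incubated 24 h with 1.0 nM T3. Activity is expressed as relative luminescence units and analysed relative to DMSO.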

In assay [11] the target is THRA (gene 7067) (UniProt P10827). Put plainly: TOX21_TRA_COA_Antagonist_Followup_ratio: Tox21 Thyroid Hormone Receptor alpha Antagonism through Coactivator Recruitment Follow-Up Assay, Ratio (AID 2283953). A digest of the protocol: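 We measured antagonism of T3-type coactivator recruitment using a TR-FRET ratio (emission 520 and 495 nm) between a Tb-labelled anti-GST antibody on TRα LBD (2.5 nM) and SRC-2 peptide (200 nM). Activity was scaled between DMSO and T3 wells.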

In assay [12] the target is THRB (gene 7068) (UniProt P10828). Nature of the assay: TOX21_TRB_BLA_Antagonist_Followup_ratio: Tox21 Thyroid Hormone Receptor beta Antagonism Beta-lactamase (BLA) Follow-Up Assay, Ratio (AID 2283958). An outline of the steps:
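Read-out: blue/green (460:530 nm) ratio of cleaved to uncleaved CCF4-AM after 2 h at room temperature, fitted against DMSO baseline. HEK293T UAS-bla cells carrying GAL4-human TRβ LBD were exposed 18 h, 37C/5% CO2.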

Assay [13] concerns the target PGR (gene 5241) (UniProt P06401). Put plainly: TOX21_PR_BLA_Followup_Antagonist_ratio: Tox21 HEK293 Progesterone Receptor (PR) Antagonism Beta-lactamase Follow-Up Assay, Ratio (AID 2283934). An outline of the steps: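 Read-out: blue/green beta-lactamase FRET ratio (cleaved ch2 over uncleaved ch1), fitted relative to DMSO baseline. Cells: PR-UAS-bla HEK293T, GAL4-UAS reporter, stimulated with 1 nM R5020 final; 16 hr compound exposure, 37C.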

Assay [14] in a line: TOX21_PR_BLA_Followup_Agonist_viability: Viability Assessment in the Tox21 HEK293 Progesterone Receptor (PR) Agonism Beta-lactamase Follow-Up Assay (AID 2283935).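 Note: signal loss means lower viability so actives are cytotoxic.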 A digest of the protocol: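 Luminescent ATP quantitation (CellTiter-Glo, 30 min, room temperature) in the same wells as the beta-lactamase read, on PR-UAS-bla HEK293T cells exposed to compound for 16 hr at 37C in 2% charcoal-stripped serum.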

A short description of assay [15]: TOX21_PR_BLA_Followup_Antagonist_viability: Viability Assessment in the Tox21 HEK293 Progesterone Receptor (PR) Antagonism Beta-lactamase Follow-Up Assay (AID 2283936).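 Note: cells exposed to compound with R5020 agonist for 16 h; hits lower the luminescence signal meaning cytotoxicity.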 An outline of the steps:
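PR-UAS-bla HEK293T cells in medium with 2% charcoal-stripped FBS were treated with compounds plus R5020 for 16 hr at 37C. After the beta-lactamase read, CellTiter-Glo was added to the same wells and luminescence read after 30 min at room temperature.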

Assay [16] has as its target PGR (gene 5241) (UniProt P06401). Nature of the assay: TOX21_PR_LUC_Followup_Antagonist: Tox21 HEK293 Progesterone Receptor (PR) Antagonism Luciferase Follow-Up Assay (AID 2283938).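 Note: curve fitted upward as signal gain over DMSO baseline despite antagonist label.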 A digest of the protocol: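 HEK293-PR-A-luc cells, 3,000/well, preincubated 5 h at 37C before compound addition in DMSO; 16 h compound exposure at 37C. ONE-Glo luciferase luminescence read after 30 min at room temperature, fitted relative to DMSO baseline.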

Assay [17] can be described thus: TOX21_PR_LUC_Followup_Antagonist_viability: Viability Assessment in the Tox21 HEK293 Progesterone Receptor (PR) Antagonism Luciferase Follow-Up Assay (AID 2283940). A digest of the protocol:
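Read-out: CellTiter-Glo ATP luminescence, loss of signal taken as reduced viability. Cells: HEK293-PR-A-luc, 3,000/well, 5 h settling, then 16 h compound exposure at 37C, 0% CO2.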

For assay [18], the target named is PGR (gene 5241) (UniProt P06401). Put plainly: TOX21_PR_BLA_Followup_Agonist_ratio: Tox21 HEK293 Progesterone Receptor (PR) Agonism Beta-lactamase Follow-Up Assay, Ratio (AID 2283933). An outline of the steps:
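Read-out: ratio of cleaved (ch2) to uncleaved (ch1) beta-lactamase substrate fluorescence, gain-of-signal relative to DMSO baseline. Cells: PR-UAS-bla HEK293T, 2% charcoal-stripped FBS; compound exposure 16 hr, 37C; substrate 2 hr, RT.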

Assay [19] has the same target. Nature of the assay: TOX21_PR_LUC_Followup_Agonist: Tox21 HEK293 Progesterone Receptor (PR) Agonism Luciferase Follow-Up Assay (AID 2283937; active = hit-call score of the fitted dose curve at least 0.9, where 1 is the maximum; inactive = score below 0.9). An outline of the steps: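 Luminescence read-out (ONE-Glo, 30 min at room temperature) of PR-driven luciferase in HEK293-PR-A-luc cells after 16 h compound exposure at 37C; gain of signal fitted relative to DMSO baseline.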

A short description of assay [20]: TOX21_PR_LUC_Followup_Agonist_viability: Viability Assessment in the Tox21 HEK293 Progesterone Receptor (PR) Agonism Luciferase Follow-Up Assay (AID 2283941).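 Note: loss of signal means cytotoxicity so actives lower viability.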 An outline of the steps:
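Cytotoxicity counter-screen: ATP content by CellTiter-Glo luminescence, loss of signal = reduced viability. HEK293-PR-A-luc, 3,000 cells/well, compound exposure 16 h, 37C.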

Molecules are shown by their SMILES. Records with an inconclusive call do not appear. The source made the active and inactive calls. Rule for the calls, unless noted: active = hit-call score of the fitted dose curve at least 0.9, where 1 is the maximum; inconclusive = response in the unintended direction; inactive = score below 0.9.

THRB (gene 7068), sequence (P10828 whole entry, looked up, the tested form may be a part): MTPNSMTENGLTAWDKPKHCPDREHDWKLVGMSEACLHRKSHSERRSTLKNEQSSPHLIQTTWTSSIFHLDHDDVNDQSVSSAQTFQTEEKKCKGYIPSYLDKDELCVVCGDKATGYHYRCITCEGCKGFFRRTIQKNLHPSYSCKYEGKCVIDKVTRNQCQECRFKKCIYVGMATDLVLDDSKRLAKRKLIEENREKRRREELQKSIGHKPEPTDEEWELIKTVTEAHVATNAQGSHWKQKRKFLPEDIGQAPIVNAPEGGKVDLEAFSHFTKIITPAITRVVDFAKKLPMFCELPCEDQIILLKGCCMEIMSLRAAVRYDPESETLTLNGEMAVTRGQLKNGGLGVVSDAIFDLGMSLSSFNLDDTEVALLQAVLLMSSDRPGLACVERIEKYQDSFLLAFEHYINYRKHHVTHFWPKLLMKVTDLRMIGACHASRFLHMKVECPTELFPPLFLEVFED
PGR (gene 5241), sequence (P06401 whole entry, looked up, the tested form may be a part): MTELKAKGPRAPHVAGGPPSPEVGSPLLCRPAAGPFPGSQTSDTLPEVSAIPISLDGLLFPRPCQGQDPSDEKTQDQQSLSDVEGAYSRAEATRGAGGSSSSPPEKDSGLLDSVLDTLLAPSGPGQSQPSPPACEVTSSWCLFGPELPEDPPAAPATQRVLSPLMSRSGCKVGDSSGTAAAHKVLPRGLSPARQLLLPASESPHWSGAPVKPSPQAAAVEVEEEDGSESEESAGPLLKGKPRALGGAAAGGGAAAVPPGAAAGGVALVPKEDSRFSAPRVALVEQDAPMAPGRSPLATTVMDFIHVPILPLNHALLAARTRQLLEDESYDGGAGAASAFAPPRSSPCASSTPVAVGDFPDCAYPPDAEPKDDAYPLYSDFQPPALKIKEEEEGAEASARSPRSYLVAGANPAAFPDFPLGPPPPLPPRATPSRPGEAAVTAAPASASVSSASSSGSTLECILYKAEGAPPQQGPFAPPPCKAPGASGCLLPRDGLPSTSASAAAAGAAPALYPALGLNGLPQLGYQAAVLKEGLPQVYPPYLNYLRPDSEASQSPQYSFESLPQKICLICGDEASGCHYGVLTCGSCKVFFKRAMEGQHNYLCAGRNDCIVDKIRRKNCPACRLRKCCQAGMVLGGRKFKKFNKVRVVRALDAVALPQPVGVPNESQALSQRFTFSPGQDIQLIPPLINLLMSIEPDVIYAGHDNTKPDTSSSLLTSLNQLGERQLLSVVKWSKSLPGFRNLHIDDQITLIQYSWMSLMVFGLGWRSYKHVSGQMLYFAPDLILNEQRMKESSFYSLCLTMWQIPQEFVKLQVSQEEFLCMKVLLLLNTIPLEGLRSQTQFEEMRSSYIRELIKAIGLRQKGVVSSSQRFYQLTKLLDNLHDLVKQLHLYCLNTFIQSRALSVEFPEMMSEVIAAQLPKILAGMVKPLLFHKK
T1 sequence (P63059 whole entry, looked up): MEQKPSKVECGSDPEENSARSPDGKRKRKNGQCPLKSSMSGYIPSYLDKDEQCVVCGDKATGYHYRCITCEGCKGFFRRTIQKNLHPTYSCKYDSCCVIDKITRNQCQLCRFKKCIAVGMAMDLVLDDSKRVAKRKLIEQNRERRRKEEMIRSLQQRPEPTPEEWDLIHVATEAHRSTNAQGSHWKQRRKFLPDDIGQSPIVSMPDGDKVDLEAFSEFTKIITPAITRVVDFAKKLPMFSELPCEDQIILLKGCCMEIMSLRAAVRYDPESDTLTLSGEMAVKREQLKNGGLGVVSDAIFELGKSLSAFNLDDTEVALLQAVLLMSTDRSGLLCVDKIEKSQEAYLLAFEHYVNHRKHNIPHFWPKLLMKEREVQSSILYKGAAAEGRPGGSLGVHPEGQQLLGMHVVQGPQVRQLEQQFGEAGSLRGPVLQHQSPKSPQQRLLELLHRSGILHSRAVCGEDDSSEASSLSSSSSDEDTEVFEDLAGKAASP
T1 sequence (P18113 whole entry, looked up): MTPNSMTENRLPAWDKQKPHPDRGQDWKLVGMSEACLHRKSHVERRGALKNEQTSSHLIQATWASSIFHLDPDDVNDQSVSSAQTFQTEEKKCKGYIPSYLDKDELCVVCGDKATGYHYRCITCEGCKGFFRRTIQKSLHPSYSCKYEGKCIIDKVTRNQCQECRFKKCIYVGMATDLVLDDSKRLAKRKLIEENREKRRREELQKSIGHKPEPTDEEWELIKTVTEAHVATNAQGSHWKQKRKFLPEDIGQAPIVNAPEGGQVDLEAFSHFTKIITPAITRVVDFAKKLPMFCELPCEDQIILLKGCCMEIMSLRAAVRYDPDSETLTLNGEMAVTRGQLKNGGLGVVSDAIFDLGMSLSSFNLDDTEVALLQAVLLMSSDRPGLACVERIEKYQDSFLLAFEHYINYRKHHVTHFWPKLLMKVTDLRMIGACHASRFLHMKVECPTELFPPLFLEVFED

Turning to `C[N+]1(C)CCCCC1`, the outcome (in assay [1]; with THRA (gene 7067) [2]; in the assay with THRB (gene 7068) [3]; in [4]) was inactive.
Consider `CCCCOC(=O)c1ccccc1C(=O)O`, for which the compound was classed as inactive in assay [5], in assay [6], in assay [7], in assay [8] and in [9].
Regarding `CSC1=N[C@@](C)(c2ccccc2)C(=O)N1Nc1ccccc1`, the outcome (in [10]; with THRA (gene 7067) [11]; in the assay with THRB (gene 7068) [12]) was inactive.
Consider `CON=C(C(=O)OC)c1ccccc1CON=C(C)c1cccc(C(F)(F)F)c1`, for which the outcome with THRB (gene 7068) [12] was inactive.
Broadly, the AC50 is the concentration giving half of the maximal activity seen. As for `CCOP(=S)(OCC)Oc1ccc([N+](=O)[O-])cc1`, the values for the AC50 in the assay with PGR (gene 5241) [13] and with PGR (gene 5241) [16] were 3.78 µM (active) and 4.86 µM (active), respectively. Further, the compound was called inactive in [14], in assay [15] and in assay [17].
For `CCC(=O)Nc1ccc(Cl)c(Cl)c1`, the result (with PGR (gene 5241) [18]; with PGR (gene 5241) [13]; in [14]; in assay [15]; with PGR (gene 5241) [19]; with PGR (gene 5241) [16]) was inactive. Further, the result in [17] and in [20] was inactive.
Turning to `C=C(C)[C@H]1Cc2c(ccc3c2O[C@@H]2COc4cc(OC)c(OC)cc4[C@@H]2C3=O)O1`, the AC50 in assay [10] was 5.29 µM (active); in the assay with THRB (gene 7068) [12] it was 1.52 µM (active).
